# Experimental data: the supplement of paper PMC10338343
# ± gives the standard deviation.
# Tested on: EfPiwi piRISC loaded with piRNA #1 (26 nt)
# Assay: pre-steady-state target cleavage rate (min^-1); auxiliary factor: 500 nM Ephydatia muelleri Gtsf1; guide: piRNA #1 5'p-UGAGGUAGUAGGUUGUAUAGUAUCCA; MIWI and MILI are mouse PIWI proteins and EfPiwi is from a freshwater sponge; tags in brackets are library labels; higher = faster piRNA-guided slicing of the target
# Outline: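 Active affinity-purified piRISC (1 nM) loaded with one synthetic guide was mixed with a transcribed, DNA-blocked target RNA library (0.1 nM), with or without 500 nM GTSF1 partner protein, in HEPES–potassium acetate buffer at 33 °C for 0–8 or 0–960 min. Uncleaved targets were sequenced, normalised to depth and to weakly complementary targets, and pooled across three trials, with k3 capped at 0.0001 min^-1. The pre-steady-state cleavage rate was determined with a burst-and-steady-state fit.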
row,Sequence,pre-steady-state target cleavage rate
1,GGAGUGGAAUACUAUACAACCUACUACCUCA,0.122 ± 0.045
2,GGAGAGGAUACUAUACUAACCUACUACCUCA,0.0128 ± 0.007
3,GGAGUGGAUACUAUACAACCUACAAGCUCA,0.00192 ± 0.0017
4,GGAGUGGAUACUAUACAACCUACAACGUCA,0.00302 ± 0.0017
